# Of roughly 8,800 targets only a part is listed; those with a hit were picked by preference. About 0.5% of all pairs of compound and target were hits. Values without a mark were called inactive.
# How the values were obtained:
# Assay in all cases: log2 fold change, soluble protein after heating vs DMSO (PISA); higher = thermal stabilisation; K562 lysate, 10 uM; active = over 0.2 and 3.5 SD of the protein, either way, in both replicates (recomputed)
# nilotinib = compound: Cc1cn(-c2cc(NC(=O)c3ccc(C)c(Nc4nccc(-c5cccnc5)n4)c3)cc(C(F)(F)F)c2)cn1 [nilotinib]
# Method in brief: (§1)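 Log-two fold change in thermal stability relative to solvent controls is reported from duplicates. For each sample, crude K562 extract from dounce-homogenised pellets in PBS pH 7.4 with 1 mM MgCl2, at 1 mg/mL protein, was treated with 10 μM compound for 30 min. Aliquots heated for 3 min across 48°C-58°C were pooled, brought to 0.5% NP-40 at 4°C and cleared at 21,000xg for 90 min. The supernatant was quantified by TMTpro 16plex LC-MS/MS with channel sums equalised.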
# [1] = compound: Cc1nc(Nc2n[nH]c3c2CN(C(=O)N[C@H](CN(C)C)c2ccccc2)C3(C)C)c2sccc2n1
# Method in brief: as §1
# dasatinib = compound: Cc1nc(Nc2ncc(C(=O)Nc3c(C)cccc3Cl)s2)cc(N2CCN(CCO)CC2)n1 [dasatinib]
# Method in brief: as §1
# [2] = compound: Cc1ncc(-c2ccnc(Nc3ccc(S(C)(=O)=O)cc3)n2)n1C(C)C
# Method in brief: as §1
# [3] = compound: Cn1cc(-c2ccc3c(c2)CCN3C(=O)Cc2cccc(C(F)(F)F)c2)c2c(N)ncnc21
# Method in brief: as §1
# quisinostat = compound: Cn1cc(CNCC2CCN(c3ncc(C(=O)NO)cn3)CC2)c2ccccc21 [quisinostat]
# Method in brief: as §1
# tipifarnib = compound: Cn1cncc1[C@@](N)(c1ccc(Cl)cc1)c1ccc2c(c1)c(-c1cccc(Cl)c1)cc(=O)n2C [tipifarnib]
# Method in brief: as §1
# [4] = compound: NC(=O)Nc1cc(-c2cccc(F)c2)sc1C(=O)N[C@H]1CCCNC1
# Method in brief: as §1
# [5] = compound: NC(=O)c1cnc(N[C@@H]2CCCC[C@@H]2N)nc1Nc1cccc(-n2nccn2)c1
# Method in brief: as §1
# [6] = compound: NC1(c2ccc(-c3nc4ccn5c(=O)[nH]nc5c4cc3-c3ccccc3)cc2)CCC1
# Method in brief: as §1
# [7] = compound: NCC(=O)Nc1ccc(-n2nc(C(F)(F)F)cc2-c2ccc3c(ccc4ccccc43)c2)cc1
# Method in brief: as §1
# vorinostat = compound: O=C(CCCCCCC(=O)Nc1ccccc1)NO [vorinostat]
# Method in brief: as §1
# silmitasertib = compound: O=C(O)c1ccc2c(c1)nc(Nc1cccc(Cl)c1)c1ccncc12 [silmitasertib]
# Method in brief: as §1
# [8] = compound: O=C1NC(=O)C(c2cnc3ccccn23)=C1c1cn2c3c(cc(F)cc13)CN(C(=O)N1CCCCC1)CC2
# Method in brief: as §1
# entospletinib = compound: c1cn2cc(-c3ccc4cn[nH]c4c3)nc(Nc3ccc(N4CCOCC4)cc3)c2n1 [entospletinib]
# Method in brief: as §1
# Chain of UniProt Q96BS2 (Q96BS2 whole entry, looked up): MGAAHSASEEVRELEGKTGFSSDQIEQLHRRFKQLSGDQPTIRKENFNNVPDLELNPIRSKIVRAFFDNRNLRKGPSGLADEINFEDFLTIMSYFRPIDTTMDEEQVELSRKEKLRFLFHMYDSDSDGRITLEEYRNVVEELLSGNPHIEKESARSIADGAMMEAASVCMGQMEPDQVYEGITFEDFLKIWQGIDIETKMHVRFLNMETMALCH
# Chain of UniProt Q9H7E2 (Q9H7E2 whole entry, looked up): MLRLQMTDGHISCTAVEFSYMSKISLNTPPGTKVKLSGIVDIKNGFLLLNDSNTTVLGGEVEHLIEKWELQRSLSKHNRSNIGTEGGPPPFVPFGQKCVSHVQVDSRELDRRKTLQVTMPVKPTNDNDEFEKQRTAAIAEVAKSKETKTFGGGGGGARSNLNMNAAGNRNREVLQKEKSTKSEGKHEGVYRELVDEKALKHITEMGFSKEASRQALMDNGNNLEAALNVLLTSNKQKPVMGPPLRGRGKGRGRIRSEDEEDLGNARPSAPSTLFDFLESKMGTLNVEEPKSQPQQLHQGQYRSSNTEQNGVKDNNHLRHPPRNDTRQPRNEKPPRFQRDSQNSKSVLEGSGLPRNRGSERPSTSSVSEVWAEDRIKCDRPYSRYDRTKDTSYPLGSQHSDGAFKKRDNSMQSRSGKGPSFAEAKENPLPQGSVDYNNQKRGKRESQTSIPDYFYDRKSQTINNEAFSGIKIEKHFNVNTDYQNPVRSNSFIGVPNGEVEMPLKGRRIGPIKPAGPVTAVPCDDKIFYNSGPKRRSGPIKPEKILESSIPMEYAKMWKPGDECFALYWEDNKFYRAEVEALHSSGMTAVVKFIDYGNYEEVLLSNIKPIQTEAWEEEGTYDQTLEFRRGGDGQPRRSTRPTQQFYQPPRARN
# Chain of UniProt Q9NUY8 (Q9NUY8 whole entry, looked up): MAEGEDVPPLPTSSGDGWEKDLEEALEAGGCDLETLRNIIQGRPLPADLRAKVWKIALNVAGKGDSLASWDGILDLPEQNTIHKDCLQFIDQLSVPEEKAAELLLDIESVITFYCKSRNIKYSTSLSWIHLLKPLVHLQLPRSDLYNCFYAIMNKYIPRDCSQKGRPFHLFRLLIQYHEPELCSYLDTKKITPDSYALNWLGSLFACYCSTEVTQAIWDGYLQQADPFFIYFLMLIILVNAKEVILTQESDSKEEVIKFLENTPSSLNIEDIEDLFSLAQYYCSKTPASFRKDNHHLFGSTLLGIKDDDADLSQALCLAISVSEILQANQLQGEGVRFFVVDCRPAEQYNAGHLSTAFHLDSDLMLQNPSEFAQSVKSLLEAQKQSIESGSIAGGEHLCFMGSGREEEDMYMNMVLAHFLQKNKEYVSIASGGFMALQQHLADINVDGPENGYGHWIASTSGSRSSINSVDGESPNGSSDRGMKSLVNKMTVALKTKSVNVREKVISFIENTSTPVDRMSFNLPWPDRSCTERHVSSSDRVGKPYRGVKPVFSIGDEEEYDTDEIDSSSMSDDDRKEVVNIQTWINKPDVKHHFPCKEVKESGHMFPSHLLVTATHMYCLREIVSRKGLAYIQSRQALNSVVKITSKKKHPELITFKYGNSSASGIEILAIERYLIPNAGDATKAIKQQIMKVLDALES
# Chain of UniProt Q13769 (Q13769 whole entry, looked up): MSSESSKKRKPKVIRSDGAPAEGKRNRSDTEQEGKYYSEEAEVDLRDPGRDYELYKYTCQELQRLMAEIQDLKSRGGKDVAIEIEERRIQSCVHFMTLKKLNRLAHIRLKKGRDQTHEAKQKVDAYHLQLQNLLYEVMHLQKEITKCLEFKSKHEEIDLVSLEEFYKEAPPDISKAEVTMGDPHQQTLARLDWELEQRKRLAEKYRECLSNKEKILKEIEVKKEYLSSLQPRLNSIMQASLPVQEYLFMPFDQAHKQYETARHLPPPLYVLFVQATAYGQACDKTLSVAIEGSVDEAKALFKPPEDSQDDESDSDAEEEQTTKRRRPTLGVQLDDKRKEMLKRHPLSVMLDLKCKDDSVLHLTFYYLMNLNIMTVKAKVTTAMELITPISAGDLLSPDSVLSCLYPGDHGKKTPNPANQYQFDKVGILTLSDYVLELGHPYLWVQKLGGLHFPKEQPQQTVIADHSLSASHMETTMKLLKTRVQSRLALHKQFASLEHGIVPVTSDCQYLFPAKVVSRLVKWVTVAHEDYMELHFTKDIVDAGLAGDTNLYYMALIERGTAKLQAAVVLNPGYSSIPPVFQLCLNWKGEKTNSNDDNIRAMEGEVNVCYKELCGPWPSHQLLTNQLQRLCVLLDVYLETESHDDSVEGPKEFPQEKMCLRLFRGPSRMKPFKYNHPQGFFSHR
# Chain of UniProt P17480 (P17480 whole entry, looked up): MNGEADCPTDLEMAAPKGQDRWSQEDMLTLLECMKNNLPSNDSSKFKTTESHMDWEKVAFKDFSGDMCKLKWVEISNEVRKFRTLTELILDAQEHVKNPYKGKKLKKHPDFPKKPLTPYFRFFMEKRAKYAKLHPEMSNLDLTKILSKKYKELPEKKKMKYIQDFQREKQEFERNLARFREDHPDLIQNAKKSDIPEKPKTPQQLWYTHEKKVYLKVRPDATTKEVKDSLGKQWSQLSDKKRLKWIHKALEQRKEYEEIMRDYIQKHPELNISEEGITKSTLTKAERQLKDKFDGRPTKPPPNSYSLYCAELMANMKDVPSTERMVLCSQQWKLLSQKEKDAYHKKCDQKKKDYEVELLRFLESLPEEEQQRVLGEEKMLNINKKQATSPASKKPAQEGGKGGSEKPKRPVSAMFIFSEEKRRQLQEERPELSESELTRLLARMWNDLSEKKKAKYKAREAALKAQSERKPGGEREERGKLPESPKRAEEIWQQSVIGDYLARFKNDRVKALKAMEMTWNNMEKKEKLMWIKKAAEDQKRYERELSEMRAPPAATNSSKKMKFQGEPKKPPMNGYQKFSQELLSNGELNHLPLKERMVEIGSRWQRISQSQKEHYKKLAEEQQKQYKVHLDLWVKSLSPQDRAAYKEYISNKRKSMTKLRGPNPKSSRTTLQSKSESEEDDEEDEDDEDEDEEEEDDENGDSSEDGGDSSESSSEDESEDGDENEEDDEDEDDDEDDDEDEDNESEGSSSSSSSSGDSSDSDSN
# Chain of UniProt Q9UPN9 (Q9UPN9 whole entry, looked up): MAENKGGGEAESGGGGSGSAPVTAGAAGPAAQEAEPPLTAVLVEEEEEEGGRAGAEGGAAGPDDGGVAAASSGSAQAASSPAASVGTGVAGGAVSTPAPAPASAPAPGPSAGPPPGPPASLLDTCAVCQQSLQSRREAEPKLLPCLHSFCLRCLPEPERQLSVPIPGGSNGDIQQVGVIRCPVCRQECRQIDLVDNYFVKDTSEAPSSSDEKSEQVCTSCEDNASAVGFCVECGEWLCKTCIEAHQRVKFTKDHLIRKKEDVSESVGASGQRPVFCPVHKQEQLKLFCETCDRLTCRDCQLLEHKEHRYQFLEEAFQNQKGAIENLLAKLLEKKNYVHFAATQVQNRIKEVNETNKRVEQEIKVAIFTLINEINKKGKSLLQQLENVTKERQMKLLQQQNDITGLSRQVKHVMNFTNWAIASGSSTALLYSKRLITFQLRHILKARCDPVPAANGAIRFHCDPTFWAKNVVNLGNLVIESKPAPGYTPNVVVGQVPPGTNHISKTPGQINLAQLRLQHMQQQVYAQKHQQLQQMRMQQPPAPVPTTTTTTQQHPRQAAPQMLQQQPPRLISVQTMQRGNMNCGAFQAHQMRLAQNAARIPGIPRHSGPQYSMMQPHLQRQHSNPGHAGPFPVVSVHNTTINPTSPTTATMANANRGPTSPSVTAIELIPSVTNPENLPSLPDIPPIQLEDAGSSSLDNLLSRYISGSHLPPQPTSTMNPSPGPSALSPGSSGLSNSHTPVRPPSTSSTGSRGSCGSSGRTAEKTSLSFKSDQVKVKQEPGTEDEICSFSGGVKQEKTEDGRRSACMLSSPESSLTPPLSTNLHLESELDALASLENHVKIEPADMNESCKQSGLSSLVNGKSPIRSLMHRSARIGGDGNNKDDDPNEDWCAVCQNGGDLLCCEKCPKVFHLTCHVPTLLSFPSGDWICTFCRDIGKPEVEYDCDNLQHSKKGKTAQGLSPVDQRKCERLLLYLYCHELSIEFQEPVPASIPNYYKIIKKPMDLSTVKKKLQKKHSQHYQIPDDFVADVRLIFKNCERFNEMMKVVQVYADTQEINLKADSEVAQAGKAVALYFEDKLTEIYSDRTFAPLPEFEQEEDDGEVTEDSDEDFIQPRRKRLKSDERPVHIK
# Chain of UniProt Q9UJT0 (Q9UJT0 whole entry, looked up): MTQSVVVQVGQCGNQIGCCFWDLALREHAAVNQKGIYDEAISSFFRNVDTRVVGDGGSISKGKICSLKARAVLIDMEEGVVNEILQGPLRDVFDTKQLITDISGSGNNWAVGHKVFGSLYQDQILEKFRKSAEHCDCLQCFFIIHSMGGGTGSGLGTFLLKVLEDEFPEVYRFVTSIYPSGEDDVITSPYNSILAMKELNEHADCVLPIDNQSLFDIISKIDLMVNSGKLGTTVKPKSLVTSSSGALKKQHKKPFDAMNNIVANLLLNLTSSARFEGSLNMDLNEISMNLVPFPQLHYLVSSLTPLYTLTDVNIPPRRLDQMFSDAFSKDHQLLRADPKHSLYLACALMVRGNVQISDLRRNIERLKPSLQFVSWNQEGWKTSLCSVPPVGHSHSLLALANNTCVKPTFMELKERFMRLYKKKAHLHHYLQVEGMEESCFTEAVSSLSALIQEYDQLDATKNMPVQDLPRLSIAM
# Chain of UniProt Q5JUR7 (Q5JUR7 whole entry, looked up): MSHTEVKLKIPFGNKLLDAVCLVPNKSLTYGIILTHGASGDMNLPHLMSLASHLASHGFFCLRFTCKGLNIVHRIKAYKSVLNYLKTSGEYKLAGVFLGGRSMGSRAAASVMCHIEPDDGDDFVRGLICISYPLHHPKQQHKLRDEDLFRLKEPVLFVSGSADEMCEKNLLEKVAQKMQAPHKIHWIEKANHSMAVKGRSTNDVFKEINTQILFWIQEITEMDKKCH
Target,log2 fold change (nilotinib),log2 fold change [1],log2 fold change (dasatinib),log2 fold change [2],log2 fold change [3],log2 fold change (quisinostat),log2 fold change (tipifarnib),log2 fold change [4],log2 fold change [5],log2 fold change [6],log2 fold change [7],log2 fold change (vorinostat),log2 fold change (silmitasertib),log2 fold change [8],log2 fold change (entospletinib)
UBTF (UniProt P17480),0.001,0.031,-0.021,-0.039,0.004,0,0.015,0.044,-0.01,-0.042,-0.045,-0.315 (active),0.044,-0.012,0.032
TOR3A (UniProt Q9H497),0.042,-0.037,0.022,-0.043,0.012,0.019,-0.061,0.054,0.041,-0.064,0.011,0.048,-0.002,-0.016,0.02
TMEM164 (UniProt Q5U3C3),0.06,-0.009,-0.087,0.162,-0.041,-0.404,-0.055,0.1,0.083,-0.036,0.098,0.463,-0.079,0.274,0.059
TEX30 (UniProt Q5JUR7),-0.036,0.072,-0.109,0.003,-0.004,0.007,0,0.046,-0.017,-0.052,0.035,-0.534 (active),0.041,-0.006,0.001
TESC (UniProt Q96BS2),0.031,-0.025,0.053,0.05,0.02,0.012,0.012,-0.036,-0.035,0.049,-0.036,0.058,0.103,-0.014,-0.111
TDRD3 isoform 3 (UniProt Q9H7E2),0.261,-0.04,0.033,0.17,0.01,-0.023,-0.152,0.042,0.014,0.064,0.23,-0.016,-0.03,0.008,-0.041
TRIM33 isoform 2 (UniProt Q9UPN9),0.004,-0.012,-0.044,-0.015,0.021,-0.035,0.021,-0.01,0.01,-0.025,-0.005,-0.393 (active),-0.026,-0.04,-0.024
TELO2 (UniProt Q9Y4R8),-0.012,-0.014,-0.082,-0.021,0.035,-0.057,-0.013,0.058,0.003,-0.03,0.003,-0.361 (active),0.117,0.011,0.011
UBAP2 (UniProt Q5T6F2),-0.093,0.008,-0.042,0.021,-0.023,-0.008,-0.073,0.019,0.016,0.029,0.031,0.03,-0.007,0,-0.013
UBR4 (UniProt Q5T4S7),0.007,0.002,-0.027,0.001,0.018,-0.014,-0.001,0.023,-0.005,-0.001,0,-0.14,0.027,-0.008,0.009
TSPAN13 (UniProt O95857),-0.067,0.02,-0.054,0.121,-0.35,0.034,-0.032,-0.126,0.035,0.132,-0.024,0.104,-0.008,0.008,-0.015
TPST2 (UniProt O60704),-0.02,-0.03,-0.007,0.016,0.008,-0.076,-0.058,0.064,-0.064,-0.087,0.045,0.132,-0.03,-0.048,0.016
TTI2 (UniProt Q6NXR4),0.022,0.029,-0.051,0.044,0.01,-0.009,-0.018,-0.003,0.049,-0.013,0.05,-0.303 (active),0.015,0.034,0.005
TPM4 (UniProt P67936),0.028,-0.068,0.058,-0.028,-0.01,0,-0.004,-0.054,0.007,-0.029,-0.001,0.166,-0.018,-0.023,0.048
TBC1D23 (UniProt Q9NUY8),0.013,-0.018,-0.001,-0.005,-0.021,-0.028,0.018,0.01,-0.032,-0.004,0.031,-0.252 (active),-0.023,-0.001,0
TUBE1 (UniProt Q9UJT0),0.036,-0.051,0.017,-0.046,-0.028,-0.037,0.029,0.064,0.007,0.025,0.024,-0.264 (active),-0.049,-0.036,-0.027
TMEM263 (UniProt Q8WUH6),0.151,0.153,-0.134,-0.079,0.011,0.021,-0.512 (active),0.063,-0.021,-0.154,0.053,0.289,-0.15,-0.113,-0.034
THOC5 (UniProt Q13769),-0.035,0.006,-0.014,-0.036,0.029,-0.006,-0.019,0.021,0.009,-0.01,0.012,-0.077,0.011,0.008,-0.009
TUT4 (UniProt Q5TAX3),-0.06,0.02,-0.097,0.001,-0.001,-0.054,-0.045,0.055,0.048,-0.002,0.072,-0.398 (active),0.018,-0.048,-0.029
TRIM25 (UniProt Q14258),0.014,0.027,-0.003,-0.001,-0.002,0.002,-0.001,-0.001,-0.019,0.023,0.013,-0.59 (active),-0.046,-0.018,0.011
TMOD1 (UniProt P28289),-0.029,-0.032,0.011,-0.02,0.014,-0.007,-0.013,0.031,0.008,-0.015,0.005,-0.312 (active),0.02,-0.005,0.01
